Screening results (PubChem BioAssay)
The sample as a whole holds a higher share of hits than the screen did.
TTR transcr act = activators of transthyretin transcription | SH-SY5Y TTR promoter Gaussia luciferase, luminescence; 100% = recombinant luciferase protein wells | activation, % at 16.7 µM | 92,000 tested, 1.3% active;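 active means activation above the mean of all tested compounds plus 3 SD, cut at about 9.5% in these data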;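 further: cells exposed to compounds for one day before reading; 0% = median of all test compound wells on the plate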
TTR inh HuH7 = decreases TTR transcription in HuH7 cells in activator counter-screen. shares compounds with TTR transcr act. HuH7 TTR promoter-Gaussia luciferase reporter, luminescence. inhibition, % at 16.7 µM. 1,100 tested, 4% active;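 active means average inhibition above the solvent-only control wells' mean plus 3 SD, cut at about 15% in these data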;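 further: 0% = cells with DMSO only and 100% = cells with inhibitor control FD; inhibitors lower well luminescence so higher value means more inhibition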
TTR act confirm = human TTR transcription activation, confirmation | shares compounds with TTR transcr act | SHSY5Y TTR promoter Gaussia luciferase, luminescence; 100% = purified Lucia enzyme wells, no cells | activation, % at 16.7 µM | 1,100 tested, under 10 active;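 active means mean activation above a set limit taken from the earlier primary screen, cut at about 11% in these data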;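 further: 0% = DMSO-treated cells and 100% = recombinant Lucia luciferase without cells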
* marks the source's active call; other numbers are inactive results.

SMILES	TTR transcr act	others
COc1ccc(CC(=O)NCc2ccccc2)cc1OC	0
CC(C)CNC(=S)NC(=O)c1csc([N+](=O)[O-])c1	-2
CN(C)c1cc(Nc2ccc(O)cc2)c([N+](=O)[O-])c2nonc12	6
O=C(NNc1nc(N2CCOCC2)nc(N2CCOCC2)n1)c1ccccc1	23*	TTR inh HuH7=-13;TTR act confirm=0
O=C(O)c1cc2ccc3cccc4ccc(c1)c2c34	3
CCNC(=O)C1(C)CCN(C(=O)c2ccc(-c3ccccc3)cc2)C1 (centres undefined)	0
C=CCN1C(=O)[C@H](CC(=O)NCc2ccc(OC)c(OC)c2)[C@@]2(C(=O)OCC)CCCC=C12	0
CCOC(=O)C1CCN(S(=O)(=O)c2ccc3[nH]c(=O)oc3c2)CC1	1
Cc1cc(Nc2ccccc2C(=O)O)n2ncnc2n1	1
O=C(CSc1nnc(CNC(=O)c2cccc(C(F)(F)F)c2)o1)NCc1ccco1	4
Cc1cccc(C)c1NC(=O)CN(C)C(=O)c1cc(S(=O)(=O)N(C)C)ccc1N1CCCC1	2
COc1ccc(C(=O)NCC(=O)c2ccccc2)cc1	-1
CC(C)(O)C#Cc1ccc(C(=O)NCCc2ccc(S(N)(=O)=O)cc2)cc1	-1
Cc1ccc([N+](=O)[O-])cc1N=C(c1cccc([N+](=O)[O-])c1)N1CCOCC1	15*	TTR inh HuH7=-8;TTR act confirm=1
COc1cc(C(=O)N(C)CC2CCN(CCc3cccc(C(F)(F)F)c3)CC2)ccc1C	-2
CC(=O)NC(C)(c1ccccc1)c1nc(-c2csc3ccccc23)cs1 (centres undefined)	2
CCOC(=O)Cc1csc(NC(=O)CCC(=O)O)n1	2
Cc1ccc(-c2ccc(CN3C(CC(C)C)C(=O)N(Cc4cn(CC5CCCCC5)nn4)CCS3(=O)=O)cc2)cc1 (centres undefined)	0
O=c1ccc(=O)n(-c2ccccc2)[nH]1	1
Cc1c(C2(O)CCCCC2)[nH]c2cc(C(F)(F)F)ccc12	-8
Cc1cccc(NC(=O)C2CCN(S(=O)(=O)c3ccc4c(c3)C(C)(C)C(=O)N4C)CC2)c1C	4
CCOC(=O)c1ccc(-c2ccc3oc(-c4ccsc4)cc(=O)c3c2)cc1F	0
C=CC[C@@H](CC(=O)OC(C)(C)C)C(=O)OC[C@@H]1CCCN1C(=O)[C@H](CC=C)CC(=O)NCCO	0
O=C(CCCCC(=O)OCC1CCCO1)OCC1CCCO1 (centres undefined)	2
C=CC(=O)NC1CCCCN(C(C)C)C1=O (centres undefined)	12*	TTR inh HuH7=-11;TTR act confirm=-1
SMILES	TTR transcr act	others
O=C(COC(=O)C12CC3CC(CC(Br)(C3)C1)C2)NNC(=O)c1ccccc1	0
COc1ccc(C(=O)NC(=S)Nc2ccc3oc(=O)ccc3c2)cc1[N+](=O)[O-]	3
CCN(CC)S(=O)(=O)c1ccc(NS(=O)(=O)c2cccc(C)c2)cc1	10*
COc1ccccc1NC(=O)c1c(O)c2ccccc2[nH]c1=O	0
CN(C)S(=O)(=O)c1cccc(NC(=O)CSc2nncn2C)c1	12*	TTR inh HuH7=-6;TTR act confirm=5
COC(=O)c1cc(COC(=O)c2cccnc2SC)oc1C	41*
CCOc1ccc(OCCC(=O)N(CC)CC(=O)Nc2ccccc2OC)cc1	-2
Cc1cccc(C(=O)Nc2ccc(C(=O)N/N=C/c3ccco3)cc2)c1	-1
O=C(Cc1ccc(Br)cc1)Nc1ccc(Cl)cc1	0
COc1ccc([C@H]2N[C@]3(CCCN(Cc4ccc(Br)cc4)C3=O)[C@H]3C(=O)N(Cc4ccccc4)C(=O)[C@@H]23)cc1	0
CCN1C(=O)[C@H]2[C@@H](c3ccc(OC)cc3)N3C(=O)CN(Cc4ccccc4)C(=O)[C@@]3(Cc3ccccc3)[C@H]2C1=O	5
COc1ccccc1NS(=O)(=O)c1cc(NC(C)=O)ccc1N1CCCCC1	0
O=C(COC(=O)c1ccccn1)NCCc1ccc(Cl)cc1	11*	TTR inh HuH7=-8;TTR act confirm=0
COC(=O)CSC1=C(C#N)C(c2ccccc2F)CC(=O)N1 (centres undefined)	-1
COc1ccc(CNC(=O)C2CCCN2S(=O)(=O)c2ccc(Cl)cc2)cc1 (centres undefined)	13*	TTR inh HuH7=-12;TTR act confirm=0
CCCCn1nnnc1C1(C)CCC(=O)N1c1ccc(N2CCOCC2)cc1 (centres undefined)	0
CCN1C(=O)[C@H]2[C@@H](c3ccc(OC)cc3)N[C@]3(CCCN(Cc4ccccc4)C3=O)[C@H]2C1=O	0
C[C@H](CO)N1C[C@H](C)[C@@H](CN(C)Cc2ccccc2F)Oc2ncc(Br)cc2C1=O	-2
COc1ccc(-c2nc(C)c(C(C)=O)n2O)cc1	0
O=C(NNC(=O)c1ccc(F)cc1)C(=O)N1CCCCC1	0
COc1ccc2[nH]c(CN3CCC(n4nccc4NC(=O)C4CC4)CC3)c(C)c2c1	2
COc1ccc(CC(=O)NNC(=O)CCc2ccccc2)cc1	0
O=C(Cc1cccc(NC(=O)C2CCCN(C(=O)c3ccccc3)C2)c1)Nc1cccc(C(=O)N2CCCCC2)c1 (centres undefined)	3
CC1(c2cc([N+](=O)[O-])cc([N+](=O)[O-])c2)CC(C)(C)N(C(=O)c2ccccc2)c2ccccc21 (centres undefined)	14*
O=C1CCC(C(=O)OCC(=O)Nc2ccc(SC(F)F)cc2)=NN1	2
SMILES	TTR transcr act	others
COc1ccc(N(CC(=O)NCc2cccnc2)S(=O)(=O)c2ccccc2)c(OC)c1	-1
COc1ccc2cc3c(N)nn(C(=O)c4ccccc4[N+](=O)[O-])c3nc2c1	26*	TTR inh HuH7=26*;TTR act confirm=-1
O=C(CN1CCN(Cc2ccc3c(c2)OCO3)CC1)Nc1ccc(F)cc1	1
COc1cc(C(=O)NC(=S)Nc2ccc3ccccc3c2)cc(OC)c1OC	2
COc1cc2ccccc2cc1C(=O)NC1CCCC1	0
CCOC(=O)C1CCCN(Cc2cc(Br)c(OC)cc2OC)C1 (centres undefined)	3
CCCCCCC(=O)O	0
O=S1(=O)N[C@H](Cc2ccccc2)COc2cc(Br)ccc21	-2
COc1ccc(CCNC(=O)c2ccc(-c3ccc([N+](=O)[O-])cc3Cl)o2)cc1OC	-2
CCCc1nc(N)c(C#N)c(-c2cccnc2)c1CC	2
CC(C)(C)c1cc(C(=O)NNc2cc(C(F)(F)F)ccc2Cl)n(Cc2ccccc2)n1	1
Cc1ccccc1-c1cc(C(=O)NCc2ccco2)n(CC2CC(c3cccnc3)=NO2)n1 (centres undefined)	3
COC(=O)C=C1CCC2C3CC(F)C4(O)CC(=O)CCC4(C)C3C(=O)CC12C (centres undefined)	-1
CC1(c2nnnn2Cc2ccccc2)CCC(=O)N1Cc1ccc(F)cc1 (centres undefined)	2
C=CC[C@H](CC(=O)NCCO)C(=O)NCCOC(=O)[C@@H](CC=C)CC(=O)OC(C)(C)C	13*	TTR inh HuH7=-8;TTR act confirm=1
COc1ccc(Cl)cc1NC(=O)c1cc(C2CC2)on1	-1
CC1Cc2ccccc2N1C(=O)CSc1nnnn1C (centres undefined)	6
Cc1ccccc1OCCn1c(S(=O)(=O)O)nc2c(N)ncnc21	9.9*	TTR inh HuH7=-16;TTR act confirm=0
